The text below walks through data of PubChem BioAssay (NCATS).

Molecules are shown by their SMILES. Inconclusive results are not listed. Active and inactive are the calls of the source. Unless noted, calls follow the shape of the dose curve; as a rule, active = well fitted curve in the direction sought with a large enough effect; inconclusive = small, poorly fitted or top-dose-only effect, or another doubt; inactive = no such curve, though single readings can be large; an effect the other way counts as inactive or inconclusive.

For assay [1], the target named is Cytochrome P450 2D6 (Homo sapiens) (UniProt P10635). Description: qHTS for inhibitors of CYP2D6 against the NCATS DSHEA and TCM libraries (AID 1919972). Also: % is scaled to controls: 0 for no effect and ±100 for the full control effect. The gist of the method: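 CYP2D6 enzyme with pro-luciferin substrate in manufacturer buffer (typically 100 mM KPO4), preincubated 15 min RT with substances (most at 19.5 nM upward); NADPH regeneration system (1x) started 30–45 min RT reaction; P450-Glo luminescence read after 30 min; quinidine as intraplate control.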
(Quantitative high-throughput screening tests each substance at several concentrations.)

For assay [2], the target named is Cytochrome P450 2C9 (Homo sapiens) (UniProt P11712). Nature of the assay: qHTS for inhibitors of CYP2C9 against the NCATS DSHEA and TCM libraries (AID 1919973).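 Also: luminogenic pro-luciferin CYP2C9 substrate turned into luciferin with NADPH regeneration; % is scaled to controls: 0 for no effect and ±100 for the full control effect.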 The gist of the method: (§1)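 Concentration-response screening with isoform-matched pro-luciferin substrates. The CYP reaction was initiated by NADPH regenerating solution and ran 30-45 min in darkness at room temperature.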

The target of assay [3] is Cytochrome P450 2C19 (Homo sapiens) (UniProt P33261). Nature of the assay: qHTS for inhibitors of CYP2C19 against the NCATS DSHEA and TCM libraries (AID 1919974).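 Also: luminescence from luciferin released by CYP2C19 oxidation of a pro-luciferin substrate; % is scaled to controls: 0 for no effect and ±100 for the full control effect.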 The gist of the method:
as §1

The nature of assay [4]: KB-3-1 P-gp reporter qHTS against the NCATS DSHEA and TCM libraries (AID 1919975). Also: 0% is about no effect. The gist of the method:
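72 h exposure of KB-3-1 cells (DMEM, 10% FBS) to DSHEA/TCM samples, concentration-response; cell viability measured as CellTiter-Glo luminescence after 30 min at room temperature.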

The nature of assay [5]: qHTS Counterscreen for compound interference against the NCATS DSHEA and TCM libraries (AID 1919978). Also: % of control where 0% means no effect. The settings on record: firefly luciferase detection reagent interference, luminescence. The gist of the method:
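Read-out is luminescence after 30 min at RT with luciferin detection reagent. Before that, compounds (19.5 nM to 39.8 uM final) sat 15 min at RT with 1 uM D-luciferin or 100 mM potassium phosphate buffer. PTC124 served as intraplate control.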

A short description of assay [6]: Dual reporter qHTS for agonist of Pregnane X Receptor (hPXR) against the NCATS DSHEA and TCM libraries: Fluorescence readout (AID 1920058). Also: 0% is about no effect. Summed up: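 Cells were plated at 2000 per well and allowed to attach for 5 h. Test substances were pinned in and incubated roughly 24 h. CellTiter-Fluor was then added and fluorescence measured after 1 h.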
The target in assay [7] is Nuclear receptor subfamily 1 group I member 2 (Homo sapiens) (UniProt O75469). Description: Dual reporter qHTS for agonist of Pregnane X Receptor (hPXR) against the NCATS DSHEA and TCM libraries: Luminescence readout (AID 1920059). Also: 0% is about no effect. The gist of the method: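 hPXR-LucHepG2 cells in phenol red-free DMEM with 5% charcoal-stripped FBS, 2000 cells/well, attached 5 h, then exposed 24 h at 37C to compounds; rifampicin as positive agonist control (2.8 nM–92 uM). Luciferase luminescence read.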

Assay [8] has the same target. Description: Dual reporter qHTS for antagonist of Pregnane X Receptor (hPXR) against the NCATS DSHEA and TCM libraries: Luminescence Readout (AID 1920060). Also: 0% is about no effect. Summed up: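 Rifampicin-stimulated (2 uM final) hPXR-luciferase HepG2 cells were treated for 24 h with DSNP/TCM substances. Viability came from CellTiter-Fluor fluorescence, reporter activity from ONE-Glo luminescence.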

Assay [9] is described as follows: qHTS drug screen for cell cycle checkpoint inhibitors in PARPi-resistant BRCA-mutant ovarian cancer cell lines. (AID 1963452; calls by dose curve). The settings on record: PEO1/OlaR viability, CellTiter-Glo luminescence, 96 h, stronger effect = lower value. The gist of the method:
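PEO1, PEO4 and PEO1/OlaR ovarian cancer cells, 600 per well, exposed 96 h at 37C to a dilution series. Viability read by CellTiter-Glo luminescence, normalized to DMSO and empty wells; activity summarized as Z-AUC.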

The nature of assay [10]: qHTS profiling for inhibitors of Plasmodium falciparum proliferation (AID 504749). Also: potency is read from the fitted curve at half-maximal effect.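 As to activity, negative = inhibition: 0% = DMSO vehicle and full inhibition = artemisinin control.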 As to all read-outs here: nearly all actives have a fitted effect of over 60% in size. To be noted: P. falciparum in erythrocytes, SYBR Green DNA, 72 h; for activity, negative = inhibition: at 28.7 µM (top of the series). The gist of the method: (§2)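 Quantitative HTS: compounds pinned into medium, infected erythrocytes added (0.3% parasitemia, 2.5% hematocrit), 72 h culture at 37 C under 5% CO2. Saponin/Triton lysis with SYBR Green I, overnight RT, then fluorescence read.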

The subject of a further assay is 3D7. The assay is described as above. The settings on record: P. falciparum in erythrocytes, SYBR Green DNA, 72 h; series mostly up to 28.7 µM. Summed up:
as §2

The next assay relates to 7G8. The description is as above. To be noted: P. falciparum in erythrocytes, SYBR Green DNA, 72 h; series mostly up to 28.7 µM. Summed up:
as §2

In another assay the test system is AA1029. The description is as above. The settings on record: P. falciparum in erythrocytes, SYBR Green DNA, 72 h; series mostly up to 28.7 µM. The gist of the method:
as §2

In a further assay the test system is AS120. The assay is described as above. The settings on record: P. falciparum in erythrocytes, SYBR Green DNA, 72 h; series mostly up to 28.7 µM. The gist of the method: as §2
Another assay has as its system ATS189. Described as above. To be noted: P. falciparum in erythrocytes, SYBR Green DNA, 72 h; series mostly up to 28.7 µM. The gist of the method:
as §2

For another assay, the system named is ATS95. The assay is described as above. To be noted: P. falciparum in erythrocytes, SYBR Green DNA, 72 h; series mostly up to 28.7 µM. The gist of the method:
as §2

Another assay relates to C2A. The assay is described as above. To be noted: P. falciparum in erythrocytes, SYBR Green DNA, 72 h; series mostly up to 28.7 µM. The gist of the method: as §2
Another assay deals with CP185. The description is as above. The settings on record: P. falciparum in erythrocytes, SYBR Green DNA, 72 h; series mostly up to 28.7 µM. The gist of the method: as §2
A further assay deals with CP191. The description is as above. The settings on record: P. falciparum in erythrocytes, SYBR Green DNA, 72 h; series mostly up to 28.7 µM. Summed up:
as §2

A further assay has as its system CP192. Described as above. To be noted: P. falciparum in erythrocytes, SYBR Green DNA, 72 h; series mostly up to 28.7 µM. The gist of the method:
as §2

The mark [11] stands for this setting: measured here: PEO1 parental Z-AUC.

Nuclear receptor subfamily 1 group I member 2 (Homo sapiens), sequence (O75469 whole entry, looked up): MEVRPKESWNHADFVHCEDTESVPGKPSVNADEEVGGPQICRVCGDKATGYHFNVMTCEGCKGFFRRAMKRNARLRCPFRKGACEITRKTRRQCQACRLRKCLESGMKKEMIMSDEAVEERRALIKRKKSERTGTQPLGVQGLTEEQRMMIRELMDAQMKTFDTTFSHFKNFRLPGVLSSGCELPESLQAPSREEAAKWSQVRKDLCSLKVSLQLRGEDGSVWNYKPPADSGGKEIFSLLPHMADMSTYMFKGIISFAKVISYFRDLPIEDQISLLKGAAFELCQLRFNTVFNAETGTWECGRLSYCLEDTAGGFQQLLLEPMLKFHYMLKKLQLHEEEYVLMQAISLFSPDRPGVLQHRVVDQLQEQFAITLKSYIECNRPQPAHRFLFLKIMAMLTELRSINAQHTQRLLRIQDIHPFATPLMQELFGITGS
Cytochrome P450 2D6 (Homo sapiens), sequence (P10635 whole entry, looked up): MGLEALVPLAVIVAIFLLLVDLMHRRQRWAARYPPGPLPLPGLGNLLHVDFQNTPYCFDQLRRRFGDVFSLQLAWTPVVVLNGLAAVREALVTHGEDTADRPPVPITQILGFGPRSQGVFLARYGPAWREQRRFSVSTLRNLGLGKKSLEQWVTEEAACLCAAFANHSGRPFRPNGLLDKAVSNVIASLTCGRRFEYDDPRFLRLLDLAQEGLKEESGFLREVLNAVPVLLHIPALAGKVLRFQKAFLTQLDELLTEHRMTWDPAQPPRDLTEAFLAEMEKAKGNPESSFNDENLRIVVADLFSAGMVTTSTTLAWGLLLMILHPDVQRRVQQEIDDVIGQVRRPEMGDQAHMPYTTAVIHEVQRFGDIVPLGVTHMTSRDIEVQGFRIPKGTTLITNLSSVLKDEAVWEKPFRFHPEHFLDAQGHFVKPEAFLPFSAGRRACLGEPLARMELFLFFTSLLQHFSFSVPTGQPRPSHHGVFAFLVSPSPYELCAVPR
Cytochrome P450 2C19 (Homo sapiens), sequence (P33261 whole entry, looked up): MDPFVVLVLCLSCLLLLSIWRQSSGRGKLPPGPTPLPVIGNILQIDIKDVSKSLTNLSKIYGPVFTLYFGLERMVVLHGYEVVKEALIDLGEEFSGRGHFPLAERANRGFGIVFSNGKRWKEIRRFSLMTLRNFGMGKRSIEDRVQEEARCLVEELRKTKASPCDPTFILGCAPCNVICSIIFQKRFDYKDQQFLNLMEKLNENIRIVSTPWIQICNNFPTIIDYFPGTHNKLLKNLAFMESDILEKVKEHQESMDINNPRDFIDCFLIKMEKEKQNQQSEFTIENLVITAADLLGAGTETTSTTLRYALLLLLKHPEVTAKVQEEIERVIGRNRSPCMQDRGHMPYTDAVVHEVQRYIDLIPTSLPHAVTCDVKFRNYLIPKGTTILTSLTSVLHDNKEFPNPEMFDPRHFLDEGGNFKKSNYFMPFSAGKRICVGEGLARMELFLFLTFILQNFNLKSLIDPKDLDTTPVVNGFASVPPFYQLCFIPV
Cytochrome P450 2C9 (Homo sapiens), sequence (P11712 whole entry, looked up, canonical isoform): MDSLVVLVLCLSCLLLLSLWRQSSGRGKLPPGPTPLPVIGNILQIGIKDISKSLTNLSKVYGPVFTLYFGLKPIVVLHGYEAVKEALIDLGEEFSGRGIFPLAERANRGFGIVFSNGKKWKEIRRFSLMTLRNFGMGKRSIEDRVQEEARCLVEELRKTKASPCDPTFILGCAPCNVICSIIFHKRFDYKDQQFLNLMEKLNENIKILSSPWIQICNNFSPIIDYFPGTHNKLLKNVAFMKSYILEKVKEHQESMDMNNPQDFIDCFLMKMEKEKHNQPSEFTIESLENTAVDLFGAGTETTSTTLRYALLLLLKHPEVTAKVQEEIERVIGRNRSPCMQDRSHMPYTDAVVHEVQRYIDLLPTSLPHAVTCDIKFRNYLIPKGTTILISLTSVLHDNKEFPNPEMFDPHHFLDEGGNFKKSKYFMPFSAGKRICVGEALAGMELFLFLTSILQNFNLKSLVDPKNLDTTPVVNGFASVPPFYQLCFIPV

Take `COC1=C(OC)C(=O)C(C/C=C(\C)CC/C=C(\C)CC/C=C(\C)CC/C=C(\C)CC/C=C(\C)CC/C=C(\C)CC/C=C(\C)CC/C=C(\C)CC/C=C(\C)CCC=C(C)C)=C(C)C1=O`: the result in assay [1], in [4], in [6] and in assay [8] was inactive. The Potency entry (in assay [2]; in assay [3]; in assay [7]; in the assay with 3D7; in the assay with 7G8; with AA1029) was “inactive” in each case. For the same compound, the Potency result in the assay on AS120, in the assay with ATS189, in the assay with ATS95, in the assay with C2A, with CP185 and in the assay on CP191 was “inactive” in each case. The Potency entry with CP192 was “inactive”. Further, in [5], the max response is 5.89% (inactive). Moreover, the Z-AUC in assay [9] is -0.238 (inactive); in [9] (setting [11]), -0.0279; in [9] (measured here: PEO4 Z-AUC) it was 0.209. Besides, the activity, negative = inhibition in assay [10] (parasite line A) was -2.4% (inactive); in assay [10] (parasite line B), 5.89% (inactive).

With `C[C@H]1O[C@@H](O[C@H]2[C@@H](O)C[C@H](O[C@H]3[C@@H](O)C[C@H](O[C@H]4CC[C@@]5(C)[C@H](CC[C@@H]6[C@@H]5C[C@@H](O)[C@]5(C)[C@@H](C7=CC(=O)OC7)CC[C@]65O)C4)O[C@@H]3C)O[C@@H]2C)C[C@H](O)[C@@H]1O`, the Z-AUC was -1.16 (inactive) in assay [9], -1.92 in assay [9] (setting [11]) and -1.33 in assay [9] (measured here: PEO4 Z-AUC). Further, the activity, negative = inhibition was -10.9% (inactive) in assay [10] (parasite line A) and 10.4% (inactive) in [10] (parasite line B). The Potency result in the assay with 3D7, in the assay on AA1029, with AS120, in the assay with ATS189, in the assay with ATS95 and in the assay on C2A was “inactive” throughout. In addition, the Potency entry with CP185, in the assay with CP191 and in the assay on CP192 was “inactive” in each case. Further, the Potency in the assay on 7G8 was 11.2 µM (active).

In the case of `CC(=O)NCCCS(=O)(=O)O`, the Z-AUC in assay [9] is 1.02 (inactive); in [9] (setting [11]), 1.45; in [9] (measured here: PEO4 Z-AUC) it was 1.03. For the same compound, the activity, negative = inhibition in assay [10] (parasite line A) is 2.58% (inactive); in assay [10] (parasite line B), 11.9% (inactive). Further, the Potency result in the assay with 3D7, with 7G8, in the assay on AA1029, in the assay with AS120, with ATS189 and with ATS95 was “inactive” in each case. The Potency entry with C2A, with CP185, with CP191 and in the assay with CP192 was “inactive” each time.

On to `CCC[C@@H]1C[C@@H](C(=O)N[C@@H]([C@H]2O[C@H](SC)[C@H](O)[C@@H](O)[C@H]2O)[C@H](C)Cl)N(C)C1`, for which the Z-AUC is 1.72 (inactive) in [9], 1.69 in assay [9] (setting [11]) and 1.63 in [9] (measured here: PEO4 Z-AUC).

With `CCOC(=O)c1c[nH]c2cc(OCC(C)C)c(OCC(C)C)cc2c1=O`, the Potency in assay [10] (parasite line A) was 0.0398 µM (active); in [10] (parasite line B), 0.0562 µM (active); in the assay with 3D7, 0.126 µM (active); in the assay with 7G8, 0.0708 µM (active); in the assay on AA1029, 0.0794 µM (active); in the assay with AS120, 0.0447 µM (active). Moreover, the Potency in the assay with ATS189 is 0.0631 µM (active); in the assay with ATS95, 0.0891 µM (active); in the assay on C2A, 0.199 µM (active); in the assay on CP185, 0.1 µM (active); with CP191 it was 0.0501 µM (active).

For the compound `Cn1cc(NC(=O)c2cc(NC(=O)c3cc(NC=O)cn3C)cn2C)cc1C(=O)NCCC(=N)N`, the Potency in [10] (parasite line A) was 8.91 µM (active); in assay [10] (parasite line B) it was 11.2 µM (active); in the assay on 3D7, 10 µM (active); with 7G8, 0.316 µM (active); in the assay with AA1029, 7.08 µM (active); with AS120, 7.08 µM (active). Moreover, the Potency with ATS189 was 11.2 µM (active); in the assay on ATS95, 6.31 µM (active); in the assay with C2A, 7.94 µM (active); with CP185, 11.2 µM (active); in the assay on CP191 it was 10 µM (active).

Take `CNC(=O)[C@H](Cc1c[nH]c2ccccc12)NC(=O)[C@@H](CC(=O)NO)CC(C)C`: the Z-AUC is 0.599 (inactive) in assay [9], 0.54 in assay [9] (setting [11]) and 0.809 in assay [9] (measured here: PEO4 Z-AUC). For the same compound, the Potency in assay [10] (parasite line A) was 11.2 µM (active); in the assay with 3D7, 10 µM (active); in the assay with 7G8, 11.2 µM (active). The Potency entry in the assay on AA1029 and with ATS189 was “inactive” throughout.
